Assay outcomes deposited in PubChem by National Center for Advancing Translational Sciences (NCATS).
KB-V1 cytotox – KB-V1 MDR subline cytotoxicity | AID 1347076 | Potency, µM (series often up to 46.1 µM), hits mostly cytotoxic | 400,000 compounds, 3.4% hits | KB-V1 MDR cells viability, CellTiter-Glo, 72 h; also: nearly all actives have a fitted effect of over 60% in size
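Readout: CellTiter-Glo luminescence, 10 min after addition. Cells: KB-V1 MDR subline, 72 h at 37 degrees C with compound. Analysis: corrected, normalized data fitted to concentration-effect curves.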
HT1080-NT tox – kills 2HG-producing HT-1080-NT fibrosarcoma cells; HT-1080-NT fibrosarcoma viability, CellTiter-Glo ATP luminescence, 48 h; Potency, µM (doses to about 46.1 µM), for inactives: at the highest dose activity, negative = less viability, hits mostly cytotoxic; 360,000 compounds, 1.6% hits; AID 686970;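 also: NT is the 2HG producing partner of a matched IDH1 knockdown line; 0% = DMSO-treated cells and -100% = media-only wells without cells; nearly all actives have a fitted effect of over 55% in size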
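750 cells/well, RPMI + 5% FBS; 2 h settle, compound pin-transfer, 48 h at 37 degrees C. CellTiter-Glo 10 min RT, luminescence. Normalized to DMSO and media-only wells.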
KB-3-1 cytotox – KB-3-1 parental cell cytotoxicity; KB-3-1 viability, CellTiter-Glo ATP luminescence, 72 h; Potency, µM (top dose mostly 46.1 µM), usual class: cytotoxic; 400,000 compounds, 1.4% hits; AID 1347075; also: nearly all actives have a fitted effect of over 60% in size
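Screening of KB-3-1 cells (DMEM, 10% FBS, phenol-red free) ran from lowest to highest compound concentration; after 72 h at 37 °C viability was read luminescently and curves fitted.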
HT1080 IDH1KD tx – kills HT-1080 cells with IDH1 knockdown | HT-1080 IDH1 knockdown viability, ATP luminescence, 48 h | Potency, µM (series often up to 46.1 µM), inactives show at the highest dose activity, negative = toxicity, actives largely listed as cytotoxic | 360,000 compounds, 2% hits | AID 686971;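 also: 0% = DMSO wells and -100% = cell-free medium wells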
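Luminescent ATP read-out (CellTiter-Glo, 10 min at room temperature) after 48 h compound exposure at 37 °C gave viability of IDH1-knockdown HT-1080 cells. Activity was normalised to DMSO and cell-free wells, then fitted as concentration-response curves.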
Numbers without * were called inactive; i = inactive; ? = inconclusive; . = no result shown; [ ] = remark or other dose. An excerpt weighted towards active compounds, which were near 5.7% of everything screened. Calls follow the shape of the dose curve; as a rule, active = well fitted curve in the direction sought with a large enough effect; inconclusive = small, poorly fitted or top-dose-only effect, or another doubt; inactive = no such curve, though single readings can be large; an effect the other way counts as inactive or inconclusive. Unless noted, % is scaled to controls: 0 for no effect and ±100 for the full control effect; potency is read from the fitted curve at half-maximal effect.

SMILES | KB-V1 cytotox | HT1080-NT tox | KB-3-1 cytotox | HT1080 IDH1KD tx
CN(C)c1ccc(S(=O)(=O)NCC(=O)NCCC2=CCCCC2)cc1[N+](=O)[O-] | 18.4µM* | -2.5% | i | 2.1%
c1ccc(-c2cn3nc(-c4ccccc4)sc3n2)cc1 | i | 0.3% | i | 6.9%
COc1ccc(NC(=O)c2cccc(OC(F)F)c2)cc1Cl | 14.6µM* | 8.6% | i | 10.2%
CC(C)SC1=NC(C)(C)C=C(/C=C/c2c(Cl)cccc2Cl)N1 | i | ? | 14.6µM* | 20.6µM*
C=CCn1c(N)c(C(=O)Nc2ccc(C)cc2)sc1=S | 18.4µM* | 0.2% | i | -17.5%
CC(Oc1ccc(Br)cc1Cl)C(=O)Nc1ccncc1 (stereo unspecified) | i | ? | ? | 16.4µM*
CC1CCCCN1S(=O)(=O)c1ccc(C(=O)Nc2nnc(-c3ccccc3Cl)o2)cc1 (stereo unspecified) | 16.4µM* | ? | ? | 8.2µM*
CS(=O)(=O)c1ccc(C(=O)OCc2nnc(-c3ccccc3)o2)cc1[N+](=O)[O-] | ? | 7.31µM* | i | 4.11µM*
CCOCC(=O)Nc1ccc(-c2cn3c(C)csc3n2)cc1 | i | . | i | .
COc1ccc(C2c3c(n(C)c4ccccc34)C(=O)N2CC(=O)Nc2cccc(Cl)c2C)cc1 (stereo unspecified) | ? | . | i | .
O=C(C1=C[C@H](c2ccc(C(F)(F)F)cc2)C[C@H](OCc2ccc(CO)cc2)O1)N1CCCCCCC1 | ? | ? | i | ?
C(=Nc1cccnc1)c1ccnc2ccccc12 | i | . | i | .
OC(CNCc1ccco1)COc1ccccc1 (stereo unspecified) | 0.0018µM* | -5.5% | i | -22.6%
O[C@@H]1CN(CC2CCCCC2)[C@@H](c2ccccc2)C[C@H]1n1cc(-c2ccc(F)cc2)nn1 | i | ? | 16.4µM* | ?
CCOC(=O)C1CCCN(c2c(C(=O)c3ccccc3)cnc3ccc(F)cc23)C1 (stereo unspecified) | i | . | i | .
CCOc1ccc(NC(=S)Nc2cc(-c3ccccc3)[nH]n2)cc1 | 14.6µM* | -18.0% | i | -29.8%
COc1ccc(C(C)=O)cc1Cn1c(C)c(C(=O)NCc2cccc(C)c2)sc1=O | ? | 5.4% | i | 5.8%
Clc1ccc(Nc2ncnc3ccc(Br)cc23)cc1 | 10.3µM* | ? | i | ?
CCC1CCCCN1S(=O)(=O)c1ccc(C(=O)Nc2nnc(-c3ccccc3Cl)o2)cc1 (stereo unspecified) | ? | ? | ? | 8.2µM*
CC(C)OCCCn1c(=O)c2ccccc2n2c(-c3ccc(F)c(F)c3)nnc12 | i | . | i | .
Cc1onc(-c2ccccc2)c1C(=O)OCc1nnc(-c2ccc([N+](=O)[O-])cc2)o1 | 14.6µM* | 2.2% | i | -3.8%
COc1ccc(OC)c(-c2noc(CSc3nnc(-c4ccccc4)n3-c3ccccc3)n2)c1 | i | . | i | .
NC(=O)C1CCN(c2nccc(-c3ccc4c(c3)OCCCO4)n2)CC1 | i | . | i | .
Cc1ccc2c(c1)Oc1ccc(NC(=O)CCl)cc1C(=O)N2 | 9.2µM* | 3.66µM* | 5.8µM* | 2.91µM*
CCc1cc2cc(C(=O)N3CCN(Cc4ccccc4)CC3)sc2s1 | 14.6µM* | 3.3% | 20.6µM* | 1.6%
SMILES | KB-V1 cytotox | HT1080-NT tox | KB-3-1 cytotox | HT1080 IDH1KD tx
O=C(c1ccco1)N1CCN(/C=C2\Nc3ccccc3C(=O)N2c2ccc(F)cc2)CC1 | . | 15.7% | . | 9.1%
O=C(C[n+]1ccccc1Cl)c1ccc(Br)cc1 | i | . | i | .
COc1ccc(COC(=O)c2cc([N+](=O)[O-])ccc2N2CCOCC2)cc1F | 0.0731µM* | 0.0058µM* | 0.13µM* | 0.0052µM*
COc1ccc(-c2csc(C(O)c3ccc(F)c(F)c3)n2)cc1 (stereo unspecified) | i | -17.5% | i | ?
CCCn1c2ccccc2c2nnc(SCc3[nH]c(=O)[nH]c3C(=O)CCCCC(=O)OCC)nc21 | i | -28.6% | i | -24.9%
O=C(Nc1ccc2oc(-c3ccccc3Cl)nc2c1)c1cncc(Br)c1 | 5.17µM* | ? | ? | -9.4%
Cc1ccc(Cn2nnc3c(=O)n(CC(=O)NCc4ccco4)cnc32)cc1 | ? | -14.6% | 23.1µM* | -12.4%
CC(=O)OCC1(C)CN(c2ccccc2)N(C(C)=O)C1=O (stereo unspecified) | i | 20.6µM* | i | ?
COc1ccccc1OCCCCN1CCCCC1 | i | 0.6% | i | 1.9%
CCN(CC)CCCCN1c2ccccc2Sc2ccccc21 | ? | 18.4µM* | ? | 23.1µM*
